From PubChem BioAssay (NCI) come the findings set out here.

About 83,000 compounds went through this panel and 20% of them were active in at least one assay; those are over-represented in the sample as a whole.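 Single-concentration screen, 48 h exposure, 96-well plates. Endpoint: percent growth. Below 10 = active.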 Unmarked numbers belong to inactive results. Activity calls are given as the source filed them.

Common to all, as to experiment: NCI-60 one-dose screen, 48 h (100 = growth as untreated, 0 = no growth, -100 = all killed)
The subject of one test is HOP-92 NSCLC. As to conditions: 10 µM unless noted.
For another test, the system named is NCI-H522 lung. Particulars: 10 µM unless noted.
In the next test the test system is A549/ATCC NSCLC. As to conditions: 10 µM unless noted.
A further test deals with SNB-75 CNS. Particulars: 10 µM unless noted.
In another test the test system is SK-MEL-5 melanoma. Particulars: 10 µM unless noted.
In a further test the test system is SK-MEL-28 melanoma. Particulars: 10 µM unless noted.
Another test deals with EKVX NSCLC. Particulars: 10 µM unless noted.
The test system of the next test is CAKI-1 renal. Particulars: 10 µM unless noted.
The next test deals with CCRF-CEM leukemia. As to conditions: 10 µM unless noted.
The next test relates to SR leukemia. As to conditions: 10 µM.
A further test relates to RPMI-8226 leukemia. Particulars: 10 µM unless noted.
For the next test, the system named is OVCAR-5 ovarian. Particulars: 10 µM unless noted.
The subject of the next test is IGROV1 ovarian. As to conditions: 10 µM.
Another test has as its system OVCAR-3 ovarian. Particulars: 10 µM unless noted.
A further test relates to HS 578T breast. As to conditions: 10 µM unless noted.
For a further test, the system named is MCF7 breast. As to conditions: 10 µM unless noted.
For a further test, the system named is COLO 205 colon. As to conditions: 10 µM.
For another test, the system named is PC-3 prostate. Particulars: 10 µM unless noted.
The test system of another test is HT29 colon. As to conditions: 10 µM unless noted.

Take `Cc1cc(CCl)c(C)cc1CCl`: the growth was 79.3% in the test with HOP-92 NSCLC; 55.5% with NCI-H522 lung; 55% in the test with A549/ATCC NSCLC; 48.4% with SNB-75 CNS; 70.1% in the test with SK-MEL-5 melanoma; 77.7% in the test on SK-MEL-28 melanoma. For the same molecule, the growth with EKVX NSCLC is 106%; in the test on CAKI-1 renal it was 5.81% (active); with CCRF-CEM leukemia, 19.7%; in the test with SR leukemia, 11.9%; in the test with RPMI-8226 leukemia, 26.4%; in the test with OVCAR-5 ovarian it was 141%. For the same molecule, the growth is 26.4% with IGROV1 ovarian, 2.57% (active) with OVCAR-3 ovarian, 81.7% in the test with HS 578T breast and 7.03% (active) in the test on MCF7 breast.

With `N#C[Se]CCN1C(=O)C2C(C1=O)[C@H]1C=C[C@@H]2S1` (stereo partly drawn), the growth in the test on HOP-92 NSCLC was -46.3% (active); with A549/ATCC NSCLC, -19.3% (active); in the test on COLO 205 colon, 68.3%; in the test on PC-3 prostate, 5.36% (active); with SK-MEL-28 melanoma, -19.2% (active); with EKVX NSCLC it was -51.6% (active). Also, the growth with CCRF-CEM leukemia is 8.31% (active); in the test with SR leukemia it was 6.77% (active); in the test with RPMI-8226 leukemia it was -10.4% (active); in the test with OVCAR-5 ovarian it was 14.7%; with IGROV1 ovarian, -54.4% (active); in the test with HS 578T breast it was -10.3% (active). Further, in the test on MCF7 breast, the growth is 5.71% (active).

Take `CC(=O)Nc1ccc(Cc2ccc(NC(C)=O)cc2)cc1`: the growth was 45.6% in the test with HOP-92 NSCLC; 104% with NCI-H522 lung; 95% with A549/ATCC NSCLC; 104% in the test on HT29 colon; 93.4% with SNB-75 CNS; 71.4% in the test with PC-3 prostate. The growth was 104% in the test with SK-MEL-5 melanoma; 109% in the test on SK-MEL-28 melanoma; 103% with EKVX NSCLC; 88.9% in the test with CAKI-1 renal; 101% with CCRF-CEM leukemia; 125% with SR leukemia. Besides, the growth was 98.2% with RPMI-8226 leukemia; 90.7% in the test on OVCAR-5 ovarian; 116% with IGROV1 ovarian; 119% with OVCAR-3 ovarian; 99.8% in the test with MCF7 breast.

For `CC(=O)[O][Hg][c]1ccccc1`, the growth with HOP-92 NSCLC was -94.7% (active); with NCI-H522 lung, -32.8% (active); in the test on COLO 205 colon it was -98.5% (active); in the test with HT29 colon, -47.9% (active); with SNB-75 CNS, -65.9% (active); with PC-3 prostate, -57.8% (active). The growth in the test with SK-MEL-5 melanoma was -87.6% (active); in the test with SK-MEL-28 melanoma, -88.4% (active); with EKVX NSCLC, -35.7% (active); in the test with CAKI-1 renal, -69.7% (active); in the test on CCRF-CEM leukemia it was 0.0979% (active); in the test on SR leukemia, -31.3% (active). The growth in the test with RPMI-8226 leukemia was 10.1%; in the test on IGROV1 ovarian, -55.1% (active); in the test with HS 578T breast it was 16.4%; with MCF7 breast, -75.2% (active).

In the case of `CC(C)(NC(=O)c1nn(CCCCCF)c2ccccc12)c1ccccc1`, the growth with HOP-92 NSCLC is 68.6%; in the test on NCI-H522 lung it was 64.3%; in the test with A549/ATCC NSCLC, 76.4%; in the test with HT29 colon, 81.9%; in the test on SNB-75 CNS it was 88.5%; in the test on SK-MEL-5 melanoma it was 90.3%. The growth in the test on SK-MEL-28 melanoma is 111%; with EKVX NSCLC, 94.7%; in the test with CCRF-CEM leukemia, 82.5%; with SR leukemia it was 85.2%; with RPMI-8226 leukemia it was 78.6%; in the test on OVCAR-5 ovarian it was 103%. Moreover, the growth in the test on OVCAR-3 ovarian is 105%; in the test with HS 578T breast, 96.6%; with MCF7 breast, 98.3%.

With `C[C@]12CCc3sc(-c4ccc(Cl)cc4)nc3C1=CC[C@@H]1[C@@H]2CC[C@]2(C)C(=O)CC[C@@H]12`, the growth is 98.6% with HOP-92 NSCLC; 80.2% in the test with A549/ATCC NSCLC; 97.2% in the test on COLO 205 colon; 58.3% with SNB-75 CNS; 50% in the test on PC-3 prostate; 62.4% in the test with SK-MEL-5 melanoma. For the same molecule, the growth is 63.1% in the test on SK-MEL-28 melanoma; 72.3% in the test with EKVX NSCLC; 67.7% with CAKI-1 renal; 10.9% with SR leukemia; -17.8% (active) with RPMI-8226 leukemia; 98.2% in the test on OVCAR-5 ovarian. For the same molecule, the growth was 92.5% in the test with IGROV1 ovarian, 27.2% in the test on OVCAR-3 ovarian, 44.6% in the test with HS 578T breast and 24.4% in the test with MCF7 breast.

`CCOC(=O)Nc1cc(Cl)c([N+](=O)[O-])c(NC(=O)OCC)n1`: the growth with HOP-92 NSCLC was 78.2%; with NCI-H522 lung, 7.41% (active); with A549/ATCC NSCLC it was 95.2%; in the test on COLO 205 colon, 115%; in the test on HT29 colon, 82.5%; in the test on SNB-75 CNS, 97.3%. For the same molecule, the growth in the test on PC-3 prostate is 92.2%; in the test on SK-MEL-28 melanoma, 79%; in the test on CCRF-CEM leukemia, 33.1%; in the test on SR leukemia it was -22.8% (active); with RPMI-8226 leukemia it was 71.5%; in the test with OVCAR-5 ovarian, 104%. Further, the growth with IGROV1 ovarian is 55.6%; in the test with OVCAR-3 ovarian, 103%; in the test with HS 578T breast, 106%; with MCF7 breast, 51.4%.

Regarding `Nc1ccc(N)c2c1Oc1ccccc1O2`, the growth with HOP-92 NSCLC was 74.8%; in the test with A549/ATCC NSCLC it was 107%; in the test on HT29 colon it was 110%; with SNB-75 CNS, 108%; in the test on PC-3 prostate, 88%; in the test on SK-MEL-5 melanoma, 72.6%. For the same molecule, the growth in the test on SK-MEL-28 melanoma was 108%; with EKVX NSCLC it was 92.1%; with CCRF-CEM leukemia it was 30.3%; with RPMI-8226 leukemia, 81%; in the test on OVCAR-5 ovarian, 89%; in the test on IGROV1 ovarian it was 6.91% (active). Further, the growth was 99% in the test with OVCAR-3 ovarian, 75.2% in the test with HS 578T breast and 98% in the test on MCF7 breast.

Turning to `O=C(O)c1cccc(CCl)c1`, the growth in the test on HOP-92 NSCLC is 84.3%; with A549/ATCC NSCLC, 96%; in the test with COLO 205 colon, 106%; in the test with HT29 colon, 102%; with SNB-75 CNS, 87.2%; in the test on PC-3 prostate, 102%. Further, the growth in the test with SK-MEL-5 melanoma was 113%; with SK-MEL-28 melanoma, 110%; with CAKI-1 renal it was 106%; in the test on SR leukemia it was 89.5%; in the test with OVCAR-5 ovarian it was 102%; with OVCAR-3 ovarian, 109%.

Take `OC1(c2ccc(Cl)cc2Cl)c2ccccc2C2=NCCN21` (stereo not drawn): the growth was -2.5% (active) with HOP-92 NSCLC; 103% in the test on A549/ATCC NSCLC; 90.6% in the test on COLO 205 colon; 92.2% in the test with HT29 colon; 94.2% in the test with SNB-75 CNS; 79% in the test on PC-3 prostate. In addition, the growth in the test with SK-MEL-5 melanoma is 83%; with EKVX NSCLC it was 97.9%; in the test on CAKI-1 renal it was -21.8% (active); in the test with SR leukemia it was 80.5%; in the test with RPMI-8226 leukemia it was 82.3%; in the test on OVCAR-5 ovarian, 94.4%. The growth in the test on IGROV1 ovarian was 78.9%; in the test on OVCAR-3 ovarian it was 85.6%; in the test with HS 578T breast, 77.7%; in the test with MCF7 breast, 96.4%.

In the case of `N#Cc1ncc(/N=C/c2ccc(N(CCCl)CCCl)cc2)s1`, the growth in the test with HOP-92 NSCLC is 78.5%; in the test with A549/ATCC NSCLC, 86%; in the test on HT29 colon, 91.6%; with SNB-75 CNS, 61.6%; with PC-3 prostate it was 66.9%; in the test on SK-MEL-5 melanoma it was 88.4%. Also, the growth with SK-MEL-28 melanoma was 102%; with EKVX NSCLC it was 91.2%; with CAKI-1 renal, 7.36% (active); in the test on CCRF-CEM leukemia it was 56.2%; with SR leukemia, 12.7%; with OVCAR-5 ovarian, 100%. Further, the growth was 90% with IGROV1 ovarian, 78.5% with OVCAR-3 ovarian, 90.4% in the test with HS 578T breast and 48.7% with MCF7 breast.
